Compounds with a hit are over-represented: about 3.7% of the library has one in this group of screens.
BoNT F protease: inhibitors of Botulinum neurotoxin F light chain protease | Multiplex microsphere protease cleavage assay, flow cytometry | inhibition, % at 10 µM | 0.22% of 360,000 active | AID 588497; in the data active = inhibition above about 35%, passing the limit was not always enough; inconclusive = no clear call, values can overlap the other calls; also: plate controls were buffer without enzyme for full effect and enzyme alone for no effect
BoNT-A LC inh2: blocks Botulinum neurotoxin A light chain protease | inhibition, % at 10 µM | 0.17% of 360,000 active | multiplex microsphere protease substrate cleavage, flow cytometry; also: plate controls were buffer without enzyme for full effect and enzyme alone for no effect
Anthrax LF prot: inhibitors of Bacillus anthracis lethal factor protease; P15917; multiplex microsphere protease cleavage assay, LF; inhibition, % at 10 µM; 0.12% of 360,000 active; also: plate controls were buffer without enzyme for full effect and enzyme alone for no effect
Bead autofluor: flagged as autofluorescent in microsphere protease counterscreen; 3.1% of 360,000 active; AID 624483; compound autofluorescence counterscreen, microsphere flow cytometry; stronger effect = higher value; fluorescence intensity (no concentration beside the values); in the data active = fluorescence intensity above about 16000; inconclusive = no clear call, values can overlap the other calls
BJeLR viability: kills HRASV12-expressing BJeLR cells; BJeLR (HRASV12) viability, CellTiter-Glo ATP luminescence, 48 h; inhibition, % (concentration not given with the values); 0.17% of 300,000 active; in the data active = inhibition above about 50%; inconclusive = no clear call, values can overlap the other calls
Vc quorum ag: inducers of Vibrio cholerae quorum light production without autoinducers. activation, % at 18.7 µM. V. cholerae BH1578 lux reporter, luminescence, 6 h. 0.16% of 350,000 active; in the data active = activation mostly above about 9.7%, no sharp cut-off; inconclusive = no clear call, values can overlap the other calls; inactive = mostly below about 3.7%
* marks the source's active call; other numbers are inactive results; i = inactive; ? = inconclusive; . = no result shown. Rule as the data show it, unless noted: active = inhibition above about 30%; inconclusive = no clear call, values can overlap the other calls; inactive = below that.

SMILES	BoNT F protease	BoNT-A LC inh2	Anthrax LF prot	Bead autofluor	BJeLR viability	Vc quorum ag
CC(C)Oc1ccc(CSc2nnc3n(C)c(=O)c4c5c(sc4n23)CCCC5)cc1	-0.1	?	-0.6	24669*	2.3	i
COc1cccc(C(=O)N(CN2CCCC2=O)c2cccc(Cl)c2)c1	-7.9	-0.9	10.4	6225	-1.9	-0.7
CCNC(=O)CC1SC(=Nc2ccc(Cl)cc2)N(CC)C1=O (stereo not drawn)	-0.7	-0.1	-1.4	2040	-5.7	-0.5
CCOc1ccccc1C(=O)Nc1ccccc1C(N)=O	2.0	?	-4.0	23043*	-1.4	0.6
CCOC(=O)C1CCN(Cc2ccc(OC)c(C)c2OC)CC1	0.4	-0.8	1.7	16792*	2.1	3.1
COc1ccccc1C(=O)Nc1nnc([C@H]2C[C@H](O)[C@@H](CO)O2)s1	-12.6	-1.2	-1.6	3406	.	-0.3
CCc1nnc(NC(=O)CN2CC(C)OC(C)C2)s1 (stereo not drawn)	34.5*	1.6	-9.0	3060	0.1	i
CCC(Sc1ncccc1C(=O)OCCN1CCCC1=O)C(=O)NCc1ccco1 (stereo not drawn)	8.4	6.5	-6.6	20951*	9.5	-0.1
Cc1ccc(S(=O)(=O)Nn2c(O)c(C=C3N=c4ccccc4=N3)sc2=S)cc1	-4.7	8.5	6.3	5052	-7.7	0.3
CCCCCCCn1c(=N)n(CC(O)c2ccco2)c2ccccc21 (stereo not drawn)	?	?	?	9924	-5.2	i
Cc1cc(N2CCCC2)ccc1/C=C1/C(=O)N(C)C(=S)N1C	-2.3	6.6	0.4	5322	0.7	-0.5
COCCNC(=O)C1(C)CCN(C(=O)c2cc(-c3ccccc3)cs2)C1 (stereo not drawn)	3.9	0.2	3.7	2934	.	i
O=C(CSc1ncccn1)N(Cc1cccnc1)C(CCc1ccccc1)c1nc2ccccc2[nH]1 (stereo not drawn)	-12.6	-0.7	3.2	5661	.	.
Cc1noc(C)c1C(=O)Nc1sc2c(c1C(N)=O)CCCCC2	-2.5	-0.5	-1.8	22480*	6.8	-0.2
NC(=O)CCC(C(=O)O)N1C(=O)C2C3CCC(C3)C2C1=O (stereo not drawn)	2.2	-0.5	-2.7	3634	.	-0.3
CC(=O)N1CCc2cc(NC(=O)C3(C)CCN3CCc3ccccc3)ccc21 (stereo not drawn)	-5.7	-0.6	-0.2	3957	.	i
COc1ccc(-n2cccc2C=O)cc1	-5.4	-0.7	-1.4	2784	-2.1	-0.2
N#CC1=C(SCc2ccccc2)NC(=O)CC1c1ccco1 (stereo not drawn)	-2.2	-0.1	-4.8	20548*	-2.7	-6.2
CCN1C(=O)/C(=C/c2cccs2)SC1=Nc1ccc(OC)cc1	-13.0	-0.4	-6.1	3226	-8.1	.
NC(=O)Cn1c(=O)n(Cc2ccco2)c(=O)c2c3c(sc21)CCCCC3	8.0	?	-1.1	18631*	4.3	-2.2
CCc1ccc(OCCNC(=O)c2cc(SC)ccc2Cl)cc1	-2.0	-0.4	0.0	23443*	-2.2	i
CC(=O)Nc1cccc(OCC(=O)NS(=O)(=O)c2ccc(C)cc2)c1	-2.9	-2.0	-9.7	23647*	0.1	i
COc1cc(Cn2c3ccc(NC(=O)CC(C)C(F)(F)F)cc3c(=O)n2C)ccc1F (stereo not drawn)	0.8	0.6	-1.0	3365	.	-0.3
C[C@H](CO)N1C[C@H](C)[C@@H](CN(C)C(=O)CCC(F)(F)F)OCc2cnnn2CCCC1=O	-3.0	-0.4	0.8	3721	.	-0.4
CCCc1cc(=O)n2c(nc3ccccc32)[nH]1	-27.6	-0.9	-7.9	3839	-4.9	-1.0
SMILES	BoNT F protease	BoNT-A LC inh2	Anthrax LF prot	Bead autofluor	BJeLR viability	Vc quorum ag
C[C@@H]1CCCCO[C@H](CN(C)C(=O)c2ccccc2)[C@@H](C)CN([C@H](C)CO)C(=O)c2cc(NC(=O)c3ccncc3)ccc2O1	-3.3	-0.3	-3.8	3849	.	i
C(=N\Nc1nc(N2CCOCC2)nc(N2CCOCC2)n1)/c1cccnc1	-0.1	0.5	2.4	22356*	-14.9	-3.2
Cc1nc2cc(NS(=O)(=O)c3cccc4cccnc34)ccc2s1	-1.4	-0.8	1.3	3649	-2.0	-2.1
Cc1cccc(-n2nnnc2SCn2nnc3ccccc3c2=O)c1	5.4	3.7	-13.8	20246*	-5.5	i
CC(=O)Nc1cccc(-c2cccc3nccn23)c1	4.8	0.0	-4.5	3463	.	i
CCOC(=O)c1cccc(S(=O)(=O)N(CCO)Cc2cc3cc(OC)c(OC)cc3[nH]c2=O)c1	-1.3	-1.1	2.9	24123*	-0.5	-0.2
CC(C)(C)OC(=O)N(Cc1ccccc1)Cc1cccc(OCc2cccc(NC(=O)c3ccccc3)c2)c1	-2.7	0.2	-4.5	3704	.	i
CCOc1ccccc1C(=O)N(CN1CCCC1=O)c1cccc(Cl)c1	1.4	?	-5.1	21571*	-4.6	i
Oc1cc2ccccc2cc1-c1n[nH]c(=S)n1Cc1ccco1	-7.4	-0.2	-0.8	4414	1.9	-0.2
CSC(=NC#N)N1CCN(c2ccccc2)CC1	-4.3	?	0.9	20884*	-1.8	i
CCOc1cc(/C=C(\C#N)c2[nH]nc(N)c2C#N)ccc1O	-5.3	-1.8	0.5	23984*	-1.9	6.2
CCOC(=O)N1CCN(C(=O)c2cn(CC(C)C)c(=O)c3c2c2ccccc2n3C)CC1	6.0	0.4	-0.5	9732	-3.2	i
CCc1ccc(NC(=S)N(CCOC)C2CCN(C(C)=O)CC2)cc1	39.9*	-1.3	26.2	3400	-9.6	0.6
Cc1ccc(C(=O)/C=C/c2cn(CN3CCN(C)CC3)c3ccccc23)cc1	-2.4	1.2	0.6	22519*	5.2	-1.8
CCCCNS(=O)(=O)c1ccc(NC(=O)c2c(-c3ccccc3Cl)noc2C)cc1	0.0	1.6	3.9	19198*	7.1	i
C=C(C)CSc1nnc(-c2ccc(OC)cc2)n1N	0.7	1.3	0.8	19732*	-5.1	-0.2
C#CCOc1ccc(/C=C2/C(=O)N(c3cccc(C(=O)O)c3)N=C2C)cc1OC	35.3*	0.5	1.5	3037	2.3	-0.8
Cc1ccccc1CSCC1Nc2ccc(C(=O)NCCc3ccccc3)cc2NC1=O (stereo not drawn)	-50.3	18.1	-25.5	3875	.	i
CCOC(=O)c1c(CN2CCN(CCO)CC2)n(C)c2cc(Br)c(OC)cc12	-2.1	0.2	-1.0	23678*	-8.3	-0.4
CSc1ccc(/C=N/n2c(C)cc(C)cc2=O)cc1	-4.6	?	0.1	23602*	0.7	-1.4
O=c1c(Br)ccc(Br)cc1Br	4.8	-0.2	0.1	3473	.	i
C/C(=N/NC(=O)CNc1ccc(C)cc1)c1ccc(Br)s1	-3.0	-0.5	1.4	19958*	-20.0	i
CSc1ncccc1C(=O)N1CCC1(C)C(=O)NC(C)C (stereo not drawn)	10.0	-0.3	-5.4	3901	.	-0.2
Cc1cc2ccccc2c(=O)n1CC(=O)N1CCN(c2cccc(Cl)c2)CC1	-5.3	0.1	-1.6	2807	1.9	6.7
CCCC(=O)C1=C(O)C(C(=O)OC)C(C)(C)CC1=Nc1ccc(N)cc1 (stereo not drawn)	9.3	4.2	-0.2	21083*	5.8	-1.9
O=C(COC(=O)c1ccc(N2CCCC2=O)cc1)NCc1ccco1	12.5	1.9	0.1	3121	-10.6	-0.4
